Source: PubChem BioAssay AID1159580 (chemical genetic matrix, 2015)
Values joined by “and” are separate entries in the source; they are usually repeats but may differ in a detail not shown here. Identical values can stand only once. Out of some 5,500 compounds screened, about 2,000 (36%) were called active. About 18% were inconclusive and are not listed. Cut-off read from the data, not from the text of the source: active = normalized growth mostly below about 0.91 (no sharp cut-off); inconclusive = no clear call, values can overlap the other calls; inactive = mostly above about 0.92. The list shows a part of the results.

Assay: chemical genetic growth profiling, strain panel (AID 1159580);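 note: tested at 20 µM; growth read once vehicle control cultures reached saturation at 30 °C; 1 = growth at the plate median or of vehicle wells; lower values mean less growth of the strain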
Details: S. cerevisiae deletion strains, growth OD

Measured: normalized growth

Cc1cc(O)c(C)c(O)c1C(=O)O
inactive: locus YAL021C, strain ccr4, active compounds read low 0.989 | locus YAL026C, strain drs2, active compounds read low 0.979 | locus YAL030W, strain snc1, active compounds read low 0.999 | locus YBL061C, strain skt5, active compounds read low 0.989 | locus YBR009C, strain hhf1, active compounds read low 0.97 | locus YBR021W, strain FUR4, active compounds read low 0.986 | locus YBR023C, strain chs3, active compounds read low 0.981 | locus YBR171W, strain sec66, active compounds read low 0.99 | locus YBR229C, strain ROT2, active compounds read low 0.993 | locus YBR231C, strain swc5, active compounds read low 0.992 | locus YBR279W, strain paf1, active compounds read low 0.984 | locus YCL011C, strain gbp2, active compounds read low 0.991 | locus YCL016C, strain dcc1, active compounds read low 0.99 | locus YCL029C, strain bik1, active compounds read low 0.976 | locus YCL061C, strain MRC1, active compounds read low 1.01 | locus YCL069W, strain vba3, active compounds read low 0.995 | locus YCR088W, strain abp1, active compounds read low 0.988 | locus YDL005C, strain med2, active compounds read low 0.984 | locus YDL035C, strain GPR1, active compounds read low 1.03 | locus YDL040C, strain nat1, active compounds read low 0.99 | locus YDL074C, strain BRE1, active compounds read low 1.06 | locus YDL101C, strain DUN1, active compounds read low 0.986 | locus YDL134C, strain PPH21, active compounds read low 0.978 | locus YDL185W, strain tfp1, active compounds read low 0.964 | locus YDL192W, strain arf1, active compounds read low 0.997 | locus YDR001C, strain nth1, active compounds read low 0.981 | locus YDR069C, strain doa4, active compounds read low 0.956 | locus YDR101C, strain arx1, active compounds read low 1.04 | locus YDR137W, strain rgp1, active compounds read low 0.899 | locus YDR159W, strain sac3, active compounds read low 0.983 | locus YDR162C, strain NBP2, active compounds read low 1.03 | locus YDR195W, strain ref2 0.977 | locus YDR297W, strain sur2, active compounds read low 0.986 | locus YDR318W, strain mcm21, active compounds read low 0.979 | locus YDR334W, strain swr1, active compounds read low 0.975 | locus YDR335W, strain msn5, active compounds read low 0.985 | locus YDR388W, active compounds read low 1 | locus YDR392W, strain spt3, active compounds read low 0.931 | locus YDR502C, strain sam2, active compounds read low 0.98 | locus YEL003W, strain gim4, active compounds read low 0.978 | locus YEL037C, strain rad23, active compounds read low 0.976 | locus YEL061C, strain CIN8 (second series), active compounds read low 0.979 | locus YEL061C, strain CIN8, active compounds read low 1 | locus YER015W, strain faa2, active compounds read low 0.987 | locus YER016W, strain bim1, active compounds read low 0.991 | locus YER110C, active compounds read low 0.984 | locus YER111C, strain swi4, active compounds read low 0.985 | locus YER155C, strain BEM2 (second series), active compounds read low 0.968 | locus YER155C, strain BEM2, active compounds read low 0.988 | locus YER167W, strain BCK2, active compounds read low 1.01 | locus YFR010W, strain ubp6, active compounds read low 0.975 | locus YGL078C, strain dbp3, active compounds read low 0.95 | locus YGL086W, strain mad1, active compounds read low 0.997 | locus YGL167C, strain pmr1, active compounds read low 0.974 | locus YGL173C, strain kem1, active compounds read low 0.984 | locus YGL227W, strain vid30, active compounds read low 0.995 | locus YGL240W, strain doc1, active compounds read low 0.906 | locus YGL248W, strain PDE1, active compounds read low 0.978 | locus YGL253W, strain hxk2, active compounds read low 0.993 | locus YGR078C, strain PAC10, active compounds read low 0.976 | locus YGR135W, strain pre9, active compounds read low 0.925 | locus YGR252W, strain gcn5, active compounds read low 0.926 | locus YHR013C, strain ard1, active compounds read low 0.954 | locus YHR027C, strain rpn1, active compounds read low 0.997 | locus YHR030C, strain SLT2, active compounds read low 1.04 | locus YHR079C, strain IRE1 (second series), active compounds read low 0.993 | locus YHR079C, strain IRE1, active compounds read low 1.02 | locus YHR094C, strain hxt1, active compounds read low 0.981 | locus YHR129C, strain ARP1, active compounds read low 1.01 | locus YHR142W, strain chs7, active compounds read low 1.02 | locus YHR200W, strain rpn10, active compounds read low 0.96 | locus YIL066C, strain RNR3, active compounds read low 1.01 | locus YIL073C, strain SPO22, active compounds read low 0.806 | locus YIL125W, strain kgd1, active compounds read low 1 | locus YIR030C, strain dcg1, active compounds read low 0.989 | locus YJL092W, strain hpr5, active compounds read low 1 | locus YJL095W, strain BCK1 (second series), active compounds read low 1 | locus YJL095W, strain BCK1, active compounds read low 0.988 and 1.05 | locus YJL115W, strain asf1, active compounds read low 0.983 | locus YJL129C, strain trk1, active compounds read low 0.995 | locus YJL134W, strain LCB3, active compounds read low 1 | locus YJL154C, strain vps35, active compounds read low 0.986 | locus YJL164C, strain tpk1, active compounds read low 1.01 | locus YJL166W, strain qcr8, active compounds read low 0.961 | locus YJL168C, strain set2, active compounds read low 0.982 | locus YJL187C, strain SWE1 (second series), active compounds read low 0.985 | locus YJL187C, strain SWE1, active compounds read low 0.992
